Drawing on PubChem BioAssay, this text covers z-score for 36 compounds.

Structures are written as SMILES.

This assay is described as follows: compound effects on hepatocellular carcinoma cell viability – HepG2, calcein-AM fluorescence, 48 h, basal, profiling panel (AID 1164). Also: test concentration not given here. Particulars: higher = more signal.
In the case of `CO[C@H]1COC(=O)CC=C[C@H](C)[C@H](OC)COC(=O)[C@@H](C)NC(=O)CC=C[C@@H]1C`, the z-score is -0.642.
As to `CCOC(=O)[C@H](Cc1ccccc1)NC(=O)CCC1CC(OC(=O)NCCc2ccc(F)cc2)CC2(CCCC(COC(=O)NCc3cccc(C(F)(F)F)c3)O2)O1` (stereo partly specified), the z-score was -0.875.
As for `CCOC(=O)NN=C1C[C@@H](O)[C@@H](O)[C@@H]2[C@@H]3C(=O)N(c4ccc(F)cc4F)C(=O)[C@@H]3CC[C@H]12`, the z-score is -0.925.
With `C[C@]12CCC3c4ccc(OCC5CO5)cc4CCC3C1CC[C@@H]2O` (stereo partly specified), the z-score is 0.266.
`CCOC(=O)CCN1C(=O)[C@H]2[C@H]3[C@H](O)[C@H](O)CC(=NOCC=C(C)CCC=C(C)C)[C@@H]3CC[C@H]2C1=O`: the z-score is -0.124.
As for `CCOC(=O)[C@H](Cc1ccccc1)NC(=O)CCC1CC(OC(=O)NCc2cccc3ccccc23)CC2(CCCC(COC(=O)NCCOc3ccccc3)O2)O1` (stereo partly specified), the figure is -0.175; as for `CCOC(=O)[C@H](Cc1ccccc1)NC(=O)CCC1CC(OC(=O)NCc2ccc3c(c2)OCO3)CC2(CCCC(COC(=O)NCCc3ccc(Cl)cc3)O2)O1` (stereo partly specified), 0.622.
To `O=C(NN=C1C[C@@H](O)[C@@H](O)[C@@H]2[C@@H]3C(=O)N(Cc4ccccc4)C(=O)[C@@H]3CC[C@H]12)OCc1ccccc1` belongs -0.604; to `C[C@@H]1CC[C@H]2C(=O)O[C@@H](CN=[N+]=[N-])CN2[C@H]1c1ccc(Br)cc1`, -4.54.
With `COC(=O)CC=C[C@@H](C)[C@@H](C=NOC[C@@H](O)[C@H]1O[C@@H]2OC(C)(C)O[C@@H]2[C@H]1O)OC`, the z-score was 0.0068.
`CC(CCN1CCCc2nc(C)c(C)cc21)=NO[C@H](C)c1cn([C@@H]2COC[C@H]2O)nn1`: the z-score is 0.243.
On to `CC(C)(C)N1C(=O)[C@H]2[C@H]3[C@H](O)[C@H](O)CC(=NNC(=O)OCc4ccccc4)[C@@H]3CC[C@H]2C1=O`, for which the z-score was -0.289.
As for `COc1cccc([C@H]2Oc3ccc(OC)cc3C(=NO[C@@H](C)c3cc(-c4c(C)cc(C)cc4C)no3)[C@@H]2O)c1`, the figure is -1.08; as for `O=C1C2=CC[C@H]3C(=O)N(C[C@@H]4CCCO4)C(=O)[C@H]3[C@H]2[C@H](O)[C@@H]2O[C@H]12`, -0.228; as for `CCOC(=O)[C@H](Cc1ccccc1)NC(=O)CCC1CC(OC(=O)NCc2cccc3ccccc23)CC2(CCCC(COC(=O)NCCc3ccc(Cl)cc3)O2)O1` (stereo partly specified), -0.397.
Turning to `COC(=O)[C@H](C)NC(=O)CCC1CC(OC(=O)NCc2cccc3ccccc23)CC2(CCCC(COC(=O)NCc3cccc(C(F)(F)F)c3)O2)O1` (stereo partly specified), the z-score was -0.918.
As for `COC(=O)[C@H](C)NC(=O)CCC1CC(OC(=O)NCc2cccc3ccccc23)CC2(CCCC(COC(=O)NCCOc3ccccc3)O2)O1` (stereo partly specified), the z-score is -1.24.
As for `CCOC(=O)CCN1C(=O)[C@H]2[C@H]3[C@H](O)[C@H](O)CC(=O)[C@@H]3CC[C@H]2C1=O`, the figure is -0.0609.
Regarding `C#CCCCON=C1[C@H]2CCn3c(=O)n(Cc4cc5c(cc4Cl)OCO5)c(=O)n3[C@H]2[C@H](O)[C@@H]2O[C@H]12`, the z-score was 0.484.
As for `COC(=O)[C@H](C)NC(=O)CCC1CC(OC(=O)NCCc2ccc(F)cc2)CC2(CCCC(COC(=O)NCCc3ccccc3OC)O2)O1` (stereo partly specified), the figure is 0.308; as for `CCOC(=O)[C@H](Cc1ccccc1)NC(=O)CCC1CC(OC(=O)NCc2ccc3c(c2)OCO3)CC2(CCCC(COC(=O)NCCOc3ccccc3)O2)O1` (stereo partly specified), 0.184.
As for `CCOC(=O)CCN1C(=O)[C@H]2[C@H]3[C@H](O)[C@H](O)CC(=NNC(=O)OCC)[C@H]3CC[C@H]2C1=O`, the figure is -0.418.
Regarding `CCN1C(=O)[C@H]2[C@H]3[C@H](O)[C@H](O)CC(=NOCC[C@@H]4C=C[C@H](OC(C)=O)[C@@H](COC(C)=O)O4)[C@@H]3CC[C@H]2C1=O`, the z-score is -0.296.
For `O=C1C2=CC[C@H]3C(=O)N(c4ccc(F)cc4F)C(=O)[C@H]3[C@H]2[C@H](O)[C@@H]2O[C@H]12`, the z-score was 0.0658.
As to `COc1ccc(O[C@H]2C=C[C@@H](c3ccccc3)O[C@@H]2COC(=O)CCC(C)=NOC[C@@H](O)COCc2ccco2)cc1`, the z-score is 0.599.
Consider `O=C1C[C@@H](O)[C@@H](O)[C@@H]2[C@@H]3C(=O)N(C4CCCCC4)C(=O)[C@@H]3CC[C@@H]12`, for which the z-score is 0.236.
To `CC(CCC(=O)OC[C@H]1O[C@H](C#Cc2ccccc2)C=C[C@@H]1Oc1ccc(C)cc1)=NOC[C@@H](C)[C@H](OCc1ccccc1)C(C)C` belongs -0.489.
As for `CC(C)CON=C1C[C@@H](O)[C@@H](O)[C@@H]2[C@@H]3C(=O)N([C@@H](C)c4ccccc4)C(=O)[C@@H]3CC[C@@H]12`, the figure is -0.829.
To `O=C1[C@H]2[C@H]3[C@H](O)[C@H](O)CC(=NO[C@@H]4O[C@H](CO)[C@@H](O)[C@H](O)[C@H]4O)[C@H]3CC[C@H]2C(=O)N1c1ccc(F)cc1F` belongs -0.846.
As to `COC(=O)[C@@H]1CC[C@H](C)[C@@H](c2ccc(C)cc2)N1C(=O)c1ccc(C=NOC[C@H]2O[C@H](c3ccccc3)C=C[C@@H]2Oc2ccc(OC)cc2)cc1`, the z-score was -0.195.
To `COC(=O)CC=C[C@@H](C)[C@@H](C=NOC[C@@H](O)COCc1ccco1)OC` belongs 0.436; to `CC(C)(C)N1C(=O)[C@H]2[C@H]3[C@H](O)[C@H](O)CC(=NOC[C@@H](O)COCc4ccco4)[C@@H]3CC[C@H]2C1=O`, -0.274; to `C#CCCCON=C1C[C@@H](O)[C@@H](O)[C@@H]2[C@@H]3C(=O)N(C[C@@H]4CCCO4)C(=O)[C@@H]3CC[C@H]12`, -1.28.
As for `CCOC(=O)[C@H](CC(C)C)NC(=O)CCC1CC(OC(=O)NCCc2ccc(F)cc2)CC2(CCCC(COC(=O)NCCOC)O2)O1` (stereo partly specified), the figure is -0.384; as for `CCOC(=O)[C@H](Cc1ccccc1)NC(=O)CCC1CC(OC(=O)NCCc2ccc(F)cc2)CC2(CCCC(COC(=O)NCCC(C)C)O2)O1` (stereo partly specified), 0.368; as for `CC(C)=CCCC(C)=CCON=C1C[C@@H](O)[C@@H](O)[C@@H]2[C@@H]3C(=O)N(C4CCCCC4)C(=O)[C@@H]3CC[C@H]12`, -0.0977.
